Data as given in PubChem BioAssay (NCI).
Compounds without any hit were thinned out: in the full panel of roughly 83,000, 20% have a hit.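 Note: values are percent growth. 100 is the growth of untreated cells, values between 100 and 0 indicate rising inhibition; between -100 and 0 indicates cell death.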 Activity calls are given as the source filed them. Rule for the calls: active = growth percent below 10; inactive = the rest.

Each compound was assayed on NCI-H460 lung (assay: NCI-60 one-dose screen, 48 h (100 = growth as untreated, 0 = no growth, -100 = all killed)). Conditions: 10 µM unless noted.

Structure (SMILES)	growth
O=C1/C(=C/c2ccc(Oc3ccccc3)cc2)N=C(c2ccccc2)N1CCc1cccs1	70.1% (inactive)
O=C1/C(=C/c2ccc(Cl)cc2)N=C(c2ccccc2)N1CCc1cccs1	23.3% (inactive)
COc1ccc(Sc2ccc3[nH]c(=O)nc(N)c3c2)cc1	106% (inactive)
COc1cc(C(=O)N(C(C)C)C2CCCCC2)cc(OC)c1OC	107% (inactive)
COc1ccc(C2OCC(C)(C)CO2)cc1OC	108% (inactive)
O=C(NCc1ccco1)C1CCN(S(=O)(=O)c2ccc(Cl)cc2)CC1	63.1% (inactive)
COc1ccc(-c2csc3c2-n2cccc2C3=O)cc1O	1.57% (active)
COC(=O)[C@@H]1CCCN1C(=O)[C@@H]1CCCN1C(=O)[C@@H](Cc1c[nH]c2ccccc12)NC(=S)Nc1cc(C(F)(F)F)cc(C(F)(F)F)c1	51.6% (inactive)
CCN1C(=O)C2(Nc3ccccc3S2)c2cc(C)ccc21 (stereo not drawn)	109% (inactive)
Cc1nc(-c2ccccc2)cc2c(O)c(C(=O)N/N=C/Cc3ccccc3)[nH]c(=O)c12	102% (inactive)
O=S(=O)(/N=C1C=C/C(=N\S(=O)(=O)c2ccccc2)c2ccccc2\1)c1ccccc1	112% (inactive)
CCCOC(=O)c1ccc2c(c1)[N+](=O)C(C(=O)c1ccccc1)=C(C(F)(F)F)[N+]2=O	-69.9% (active)
CCCN(CCC)c1ccc(/C=C/c2ccc3cc(OCC)ccc3n2)cc1	95.1% (inactive)
COc1cccc(C2CC(=O)Nc3cc4c(cc32)CCC4)c1OC (stereo not drawn)	61.8% (inactive)
CC1SC(c2ccc(Cl)cc2)N(CCc2cccs2)C1=O (stereo not drawn)	-24.4% (active)
O=C(O)c1ccccc1Oc1cc(-c2ccco2)nc(OCCBr)n1	110% (inactive)
COc1ccccc1/C=C/C(=O)/C=C/c1ccccc1O	-58.2% (active)
COc1cc(/C=C/C(=O)C(=Cc2ccc(F)c(F)c2)C(=O)/C=C/c2ccc(O)c(OC)c2)ccc1O	1.97% (active)
CC1(C)CC(=O)C2=C(C1)Nc1cc3c(cc1C2c1ccc(F)cc1)OCO3 (stereo not drawn)	103% (inactive)
Nc1nc(N)c(C=Nc2ccc(Br)cc2)c(Nc2ccc(Br)cc2)n1	95.9% (inactive)

Structure (SMILES)	growth
COc1cc(/C=C2\C(=O)Nc3ccccc32)cc(OC)c1O	40.1% (inactive)
Brc1ccccc1Nc1ccc2nnc(-c3ccncc3)n2n1	104% (inactive)
O=C(Nc1nc2ccccc2[nH]1)C(=O)Nc1nc2ccccc2[nH]1	98.5% (inactive)
COc1ccc(C2SC(C)C(=O)N2CCc2cccs2)cc1OC (stereo not drawn)	90.3% (inactive)
Oc1ccc(Cl)cc1CNc1nc2ccccc2[nH]1	-33.9% (active)
CCOC(=O)c1c(-c2cc(OC)c(OC)c(OC)c2)csc1N	104% (inactive)
COc1cc(C2CC(=O)Nc3c2ccc2ccccc32)cc(Br)c1OC (stereo not drawn)	3.08% (active)
Cc1ccc(-c2nnc(COc3ccc(-c4nnc(N)s4)cc3)o2)cc1	93% (inactive)
COc1cc(/C=C2\C(=O)N(c3c(Cl)cccc3Cl)c3ccccc32)cc(OC)c1O	-4.41% (active)
COC(=O)[C@H]1CCCN1C(=O)[C@H]1CCCN1C(=O)[C@@H](Cc1c[nH]c2ccccc12)NC(=S)Nc1cc(C(F)(F)F)cc(C(F)(F)F)c1	18.6% (inactive)
COc1ncnc2c1ncn2C/C(Br)=C(\Br)CCl	-40.7% (active)
COc1cc(CNCCN2C(=O)c3ccc4c5c(ccc(c35)C2=O)C(=O)N(CCNCc2cc(OC)c(OC)c(OC)c2)C4=O)cc(OC)c1OC	-81.7% (active)
O=C1CN2CCC1C/C2=C\c1ccnc2c(Cl)cccc12 (stereo not drawn)	116% (inactive)
O=C1OCC2=C1C(c1ccc3c(c1)OCO3)CC(=O)N2c1cccc(Cl)c1 (stereo not drawn)	108% (inactive)
Cc1ccc(C2SCC(=O)N2NC(=O)c2[nH]c3ccc(F)cc3c2-c2ccccc2)cc1 (stereo not drawn)	92.2% (inactive)
O=C(Nc1ccccc1)Oc1cccc2cccnc12	74.8% (inactive)
CCOC(=O)c1sc(NC(=O)CN2CCC(Cc3ccccc3)CC2)nc1C	101% (inactive)
CN([N-]C(=O)CC(=O)[N-]N(C)C(=S)c1ccccc1)C(=S)c1ccccc1.[Cu+2]	-35.4% (active)
Clc1cccc(Cl)c1Nc1ccc2nnc(-c3ccncc3)n2n1	106% (inactive)

These compounds were tested on NCI-H522 lung in the same assay as above. Conditions: 10 µM.

Structure (SMILES)	growth
O=C1/C(=C/c2ccc(Oc3ccccc3)cc2)N=C(c2ccccc2)N1CCc1cccs1	46.8% (inactive)
O=C1/C(=C/c2ccc(Cl)cc2)N=C(c2ccccc2)N1CCc1cccs1	23% (inactive)
COc1ccc(Sc2ccc3[nH]c(=O)nc(N)c3c2)cc1	100% (inactive)
COc1cc(C(=O)N(C(C)C)C2CCCCC2)cc(OC)c1OC	88.3% (inactive)
COc1ccc(C2OCC(C)(C)CO2)cc1OC	117% (inactive)
O=C(NCc1ccco1)C1CCN(S(=O)(=O)c2ccc(Cl)cc2)CC1	68.7% (inactive)
COc1ccc(-c2csc3c2-n2cccc2C3=O)cc1O	-22.5% (active)
COC(=O)[C@@H]1CCCN1C(=O)[C@@H]1CCCN1C(=O)[C@@H](Cc1c[nH]c2ccccc12)NC(=S)Nc1cc(C(F)(F)F)cc(C(F)(F)F)c1	73.2% (inactive)
CCN1C(=O)C2(Nc3ccccc3S2)c2cc(C)ccc21 (stereo not drawn)	86.8% (inactive)
Cc1nc(-c2ccccc2)cc2c(O)c(C(=O)N/N=C/Cc3ccccc3)[nH]c(=O)c12	91.1% (inactive)
O=S(=O)(/N=C1C=C/C(=N\S(=O)(=O)c2ccccc2)c2ccccc2\1)c1ccccc1	85.9% (inactive)
CCCOC(=O)c1ccc2c(c1)[N+](=O)C(C(=O)c1ccccc1)=C(C(F)(F)F)[N+]2=O	-92.6% (active)
CCCN(CCC)c1ccc(/C=C/c2ccc3cc(OCC)ccc3n2)cc1	76.8% (inactive)
COc1cccc(C2CC(=O)Nc3cc4c(cc32)CCC4)c1OC (stereo not drawn)	60.9% (inactive)
CC1SC(c2ccc(Cl)cc2)N(CCc2cccs2)C1=O (stereo not drawn)	-48.9% (active)
O=C(O)c1ccccc1Oc1cc(-c2ccco2)nc(OCCBr)n1	103% (inactive)
COc1ccccc1/C=C/C(=O)/C=C/c1ccccc1O	30.1% (inactive)
COc1cc(/C=C/C(=O)C(=Cc2ccc(F)c(F)c2)C(=O)/C=C/c2ccc(O)c(OC)c2)ccc1O	-48.3% (active)
CC1(C)CC(=O)C2=C(C1)Nc1cc3c(cc1C2c1ccc(F)cc1)OCO3 (stereo not drawn)	80.9% (inactive)
Nc1nc(N)c(C=Nc2ccc(Br)cc2)c(Nc2ccc(Br)cc2)n1	86.4% (inactive)

Structure (SMILES)	growth
COc1cc(/C=C2\C(=O)Nc3ccccc32)cc(OC)c1O	8.78% (active)
Brc1ccccc1Nc1ccc2nnc(-c3ccncc3)n2n1	-71.2% (active)
O=C(Nc1nc2ccccc2[nH]1)C(=O)Nc1nc2ccccc2[nH]1	101% (inactive)
COc1ccc(C2SC(C)C(=O)N2CCc2cccs2)cc1OC (stereo not drawn)	66.2% (inactive)
Oc1ccc(Cl)cc1CNc1nc2ccccc2[nH]1	62% (inactive)
CCOC(=O)c1c(-c2cc(OC)c(OC)c(OC)c2)csc1N	79.6% (inactive)
COc1cc(C2CC(=O)Nc3c2ccc2ccccc32)cc(Br)c1OC (stereo not drawn)	-42.7% (active)
Cc1ccc(-c2nnc(COc3ccc(-c4nnc(N)s4)cc3)o2)cc1	73.9% (inactive)
COc1cc(/C=C2\C(=O)N(c3c(Cl)cccc3Cl)c3ccccc32)cc(OC)c1O	28% (inactive)
COC(=O)[C@H]1CCCN1C(=O)[C@H]1CCCN1C(=O)[C@@H](Cc1c[nH]c2ccccc12)NC(=S)Nc1cc(C(F)(F)F)cc(C(F)(F)F)c1	85.7% (inactive)
COc1ncnc2c1ncn2C/C(Br)=C(\Br)CCl	-72.1% (active)
COc1cc(CNCCN2C(=O)c3ccc4c5c(ccc(c35)C2=O)C(=O)N(CCNCc2cc(OC)c(OC)c(OC)c2)C4=O)cc(OC)c1OC	-60.3% (active)
O=C1CN2CCC1C/C2=C\c1ccnc2c(Cl)cccc12 (stereo not drawn)	88.9% (inactive)
O=C1OCC2=C1C(c1ccc3c(c1)OCO3)CC(=O)N2c1cccc(Cl)c1 (stereo not drawn)	92.9% (inactive)
Cc1ccc(C2SCC(=O)N2NC(=O)c2[nH]c3ccc(F)cc3c2-c2ccccc2)cc1 (stereo not drawn)	67.8% (inactive)
O=C(Nc1ccccc1)Oc1cccc2cccnc12	-4.77% (active)
CCOC(=O)c1sc(NC(=O)CN2CCC(Cc3ccccc3)CC2)nc1C	92.9% (inactive)
CN([N-]C(=O)CC(=O)[N-]N(C)C(=S)c1ccccc1)C(=S)c1ccccc1.[Cu+2]	-93.4% (active)
Clc1cccc(Cl)c1Nc1ccc2nnc(-c3ccncc3)n2n1	-74.4% (active)
